One assay addresses TRAPPC2. The assay can be described thus: pooled miR-30 sensor sort-seq; sequence = guide strand. The note with it: shRNA.
Sequence TTCAAGTACATGTTGTTCGATA gave a sensor-assay potency score (higher = more potent) of -0.28.
Consider TTATTCCATCTTCTTGTCTTAT, for which the sensor-assay potency score (higher = more potent) was -1.23.
Still for that read-out and setting: the result for TTGTCTTATGTCATGAAGCATA reads -1.65; that for ATGCACTTGATCGAATAGGAGA, -1.42; that for TTGATCGAATAGGAGAATTGGG, -0.578.
On the same count and under the same terms, with TGTCAAATGCACTTGATCGAAT the figure was -0.613.
Same read-out and setting: the result for TATATAAATCATAAACATCAGT reads -0.905; that for TCGTTGAACTTGTCCACAGTTT, -0.427.
TATTCCATCTTCTTGTCTTATG: the sensor-assay potency score (higher = more potent) is -1.41.
Same read-out and setting: the result for TTTATTCCATCTTCTTGTCTTA reads -0.31.

The next assay has as its target TRIL. Described as above. The following applies: shRNA.
As for TAGAAATCGCCCCTGCTGCTGG, the sensor-assay potency score (higher = more potent) is -0.425.
Same read-out and setting: the result for TTCTTGTGCAGGTCTAGGGACT reads -1.42; that for TTGCAGCTGCTGGTCATCCAGG, -1.05.
The same measure, in the same setting: with TTGCCGTCTAGATCCAGCCGAT the figure was -0.561; with TACAGCTCTTCCAGCCGCGAGA, -1.34.
Same read-out and setting: the result for TTGACTAGACTCTCCAGGCCCT reads -0.105; that for ATGAACTTGTTGAAGTCGCATG, -1.34; that for TTGCACAGAATGAACTTGTTGA, 0.574.
Take TTGTACTGCAGGTCCAGCCGTC: the sensor-assay potency score (higher = more potent) was -0.188.
Still for that read-out and setting: the result for AACTTGTTGAAGTCGCATGGGT reads -0.301; that for TTGGTTATGAAGTTGCCGCCGA, -0.156.
Still for that read-out and setting: the result for TAGGTGAGCACGTCGTGGGGGC reads -0.151.

In the next assay the target is TRIM23. The description is as above. The following applies: shRNA.
Sequence TTTGTTAGCAAAAATCAGGAGC registered a sensor-assay potency score (higher = more potent) of -0.0645.
Same read-out and setting: with TACATGTTCTGTGTGAGCCATT the figure was -1.01.
Still for that read-out and setting: with TACTGAATGCTTGTGACCCTGG the figure was 0.0097.
On the same count and under the same terms, the result for TACAACAAACACAACAGCTTGA reads 0.537.
On to TCAGCTAGAGGAACTCGCCTGT, for which the sensor-assay potency score (higher = more potent) came to 0.453.
On the same count and under the same terms, the result for TAATCTGAGATTTCCTCTGTGA reads 0.349.
Same read-out and setting: the result for TTTTCCGTTAACAACTTTGCAA reads -0.567; that for TAGTTTGACAACCTTCTTCCAA, -0.272; that for AACTTCTGTAAACTGCTGCTGC, 0.168.
On the same count and under the same terms, with TTTTGGTCCAATGTGAACTCGA the figure was 0.0711.
Sequence TTAATTTGTGTTTTCCACCTAC came in with a sensor-assay potency score (higher = more potent) of 0.335.
Regarding AACTCTACAATCATCCTGCTGC, the sensor-assay potency score (higher = more potent) is 0.546.
Still for that read-out and setting: with TTTCCGTTAACAACTTTGCAAG the figure was -1.22; with ATCAACAACACTTAGAGCCATT, -1.25; with TTCTTCTGCAGCTCCATACTGA, -0.628.
On the same count and under the same terms, with TAAGCTCGAATACATGACCGGG the figure was -0.886; with TATGCACACAAACTACACCTGT, -0.275.
Still for that read-out and setting: the result for TAGTAGTTTTTCCAGCACCATC reads -1.64.

Values taken from the OligoGym collection.
Also: reference of the scale not given here.
